Measured values taken from PubChem BioAssay (NCI).
This is part of a sample that, as a whole, favours compounds with a hit. Of some 83,000 tested, about 20% had one in any assay.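 Treatment: one concentration, 48 hours, 96-well format. Scoring: percent growth, with anything below 10 considered active.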 Calls of active or inactive are those of the source.

Assays:
Test in all cases: NCI-60 one-dose screen, 48 h (100 = growth as untreated, 0 = no growth, -100 = all killed)
Details in all cases: 10 µM unless noted
DU-145 prostate = system: DU-145 prostate
K-562 leukemia = system: K-562 leukemia
RXF 393 renal = system: RXF 393 renal
SF-268 CNS = system: SF-268 CNS
SF-295 CNS = system: SF-295 CNS
SF-539 CNS = system: SF-539 CNS
UACC-257 melanoma = system: UACC-257 melanoma
M14 melanoma = system: M14 melanoma
MALME-3M melanoma = system: MALME-3M melanoma
MDA-MB-231 breast = system: MDA-MB-231 breast

Measured: growth

Clc1ccc2c(N3CCN(c4ccnc(NC5CCCCC5)n4)CC3)ccnc2c1
active: K-562 leukemia 7.08% | UACC-257 melanoma 0.862% | M14 melanoma -43.7%
inactive: DU-145 prostate 62.4% | RXF 393 renal 57.6% | SF-268 CNS 71.6% | SF-295 CNS 39.3% | SF-539 CNS 53.5%

CSC1=CC(=O)c2ccccc2C1=O
active: MALME-3M melanoma -0.209% | MDA-MB-231 breast -14.5%
inactive: DU-145 prostate 95.5% | RXF 393 renal 98.3% | SF-268 CNS 69% | SF-295 CNS 93.7% | SF-539 CNS 97.1% | UACC-257 melanoma 42% | M14 melanoma 94.7%

OB(O)c1ccccc1
inactive: DU-145 prostate 111% | MALME-3M melanoma 102% | MDA-MB-231 breast 114% | RXF 393 renal 123% | SF-268 CNS 106% | SF-295 CNS 97.7% | SF-539 CNS 106% | UACC-257 melanoma 99.4% | M14 melanoma 108%

CCCCCCCCCCCCCCCC[N+]1(C)CCOCC1
active: MALME-3M melanoma -2.82% | MDA-MB-231 breast -7.42% | RXF 393 renal -79.9% | SF-268 CNS -34.5% | SF-539 CNS -1.77% | M14 melanoma 1.49%
inactive: DU-145 prostate 28.7% | SF-295 CNS 19.8% | UACC-257 melanoma 49.4%

Cc1ccc(N(CSc2ccc(Cl)cc2)CSc2ccc(Cl)cc2)cc1
inactive: DU-145 prostate 44.8% | MALME-3M melanoma 69.1% | MDA-MB-231 breast 18.4% | RXF 393 renal 91.4% | SF-268 CNS 25% | SF-295 CNS 11.3% | SF-539 CNS 16.1% | UACC-257 melanoma 88.9% | M14 melanoma 57.8%

Brc1ccc(Br)nn1
active: DU-145 prostate -91% | MALME-3M melanoma -91% | MDA-MB-231 breast -65.6% | RXF 393 renal -89.8% | SF-268 CNS -74.4% | SF-295 CNS -10.9% | SF-539 CNS -53.1% | UACC-257 melanoma -68.4% | M14 melanoma -76.4%

COc1ccc(OC2=C(C#N)C(=N)N3c4ccccc4Sc4ccccc4C3N2)cc1 (configuration not stated)
inactive: DU-145 prostate 99.7% | K-562 leukemia 148% | MDA-MB-231 breast 60.8% | RXF 393 renal 78% | SF-268 CNS 89.2% | SF-539 CNS 91.5% | UACC-257 melanoma 115% | M14 melanoma 105%

O=[N+]([O-])c1ccc(O)c2ncccc12
inactive: DU-145 prostate 75.8% | MALME-3M melanoma 52.2% | MDA-MB-231 breast 46% | RXF 393 renal 92.4% | SF-268 CNS 50.2% | SF-295 CNS 24.5% | SF-539 CNS 42.2% | UACC-257 melanoma 73.6% | M14 melanoma 47.3%

CCCCC/C=C\C/C=C/CCCCCCCCNC(=O)Nc1ccc([N+](=O)[O-])cc1
inactive: DU-145 prostate 47.3% | MALME-3M melanoma 82.9% | MDA-MB-231 breast 77.8% | RXF 393 renal 113% | SF-268 CNS 42.5% | SF-295 CNS 56.4% | SF-539 CNS 107% | UACC-257 melanoma 98.9% | M14 melanoma 77.9%

CC(C)N1CCN(c2ccc(OC[C@H]3CO[C@](Cn4cncn4)(c4ccc(Cl)cc4Cl)O3)cc2)CC1
active: UACC-257 melanoma -28.4%
inactive: DU-145 prostate 111% | MALME-3M melanoma 86.1% | MDA-MB-231 breast 65.8% | RXF 393 renal 74.7% | SF-268 CNS 102% | SF-295 CNS 89% | SF-539 CNS 79.4% | M14 melanoma 52.8%

Cc1cc[n+](CCc2ccccc2)cc1
inactive: RXF 393 renal 108%

CSc1nnc(-c2sc3nnc(-c4ccccc4)c(-c4ccccc4)c3c2O)o1
inactive: DU-145 prostate 84.7% | MDA-MB-231 breast 90.4% | RXF 393 renal 82.6% | SF-268 CNS 80.6% | SF-295 CNS 40.8% | SF-539 CNS 84.6% | UACC-257 melanoma 91.6% | M14 melanoma 73%

CC1=C(C/C=C(\C)CCC[C@H](C)CCC[C@H](C)CCCC(C)C)C(=O)c2ccccc2C1=O
inactive: DU-145 prostate 120% | MALME-3M melanoma 102% | MDA-MB-231 breast 106% | RXF 393 renal 119% | SF-268 CNS 108% | SF-295 CNS 101% | SF-539 CNS 96.4% | UACC-257 melanoma 98.2% | M14 melanoma 104%

C=CCCCCCCCCC(=O)[O-].C=CCCCCCCCCC(=O)[O-].[Zn+2]
inactive: MDA-MB-231 breast 106%

Cc1cc(O)cc2c1[C@H]1CC[C@]3(C)[C@@H](O)CC[C@H]3[C@@H]1C=C2
inactive: DU-145 prostate 113% | MDA-MB-231 breast 80.9% | SF-268 CNS 92.2% | SF-539 CNS 98.4% | UACC-257 melanoma 85.2% | M14 melanoma 77.5%

N#C[S-].[Au+].c1ccc(CN2[CH-]N(Cc3ccccc3)C(c3ccccc3)=C2c2ccccc2)cc1
active: SF-295 CNS -14.8%

FCOC(C(F)(F)F)C(F)(F)F
inactive: DU-145 prostate 113% | MALME-3M melanoma 92.2% | MDA-MB-231 breast 120% | RXF 393 renal 115% | SF-268 CNS 115% | SF-295 CNS 106% | SF-539 CNS 98.8% | UACC-257 melanoma 90.4% | M14 melanoma 99.9%

CON=C1C[C@]2(C[C@@H]3C[C@@H](C/C=C(\C)C[C@@H](C)/C=C/C=C4\CO[C@@H]5[C@H](O)C(C)=C[C@@H](C(=O)O3)[C@]45O)O2)O[C@H](/C(C)=C/C(C)C)[C@H]1C
inactive: DU-145 prostate 39.6% | MALME-3M melanoma 65.9% | MDA-MB-231 breast 54% | RXF 393 renal 47.2% | SF-268 CNS 58.3% | SF-295 CNS 33% | SF-539 CNS 85.1% | UACC-257 melanoma 81.3% | M14 melanoma 57.4%
